High-throughput results deposited in PubChem BioAssay by Center for Chemical Genomics, University of Michigan.
Only a selection was taken, and hits are over-represented in it overall.
Dicer inh: human Dicer pre-microRNA cleavage inhibition | z-score at 25 µM | AID 1347074 | Q9UPY3 | cat-ELCCA pre-miR-21 Dicer processing, chemiluminescence; active compounds read high | 47,000 compounds, 6% hits; in the data active = z-score above about 3, passing the limit was not always enough;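 note: plate controls were vehicle for no effect and no enzyme for full effect; higher signal means more uncleaved substrate so more Dicer inhibition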
* marks the source's active call; other numbers are inactive results.

SMILES	Dicer inh
O=c1c(=O)n2c(nn1CN1CCCCC1)sc1ccccc12	4.1*
COC(=O)c1scc2c(Sc3ccc(Cl)cc3)cc(C(F)(F)F)nc12	0.15
Nc1nonc1C(=O)NCCNCc1cccs1	-0.27
O=C(Nc1ccccc1F)C1Sc2nnc(-c3ccccc3)n2NC1c1ccc(F)cc1 (centres undefined)	-1
O=C(O)CCC(Nc1ncnc2ccccc12)C(=O)O (centres undefined)	1.3
CCCc1nc(-c2ccc(-c3ccc(C)cc3)nc2OC)no1	-0.99
Cc1c(C)c(C)c(S(=O)(=O)Oc2c(Cl)cccc2Cl)c(C)c1C	6.9*
N/C(CS(=O)(=O)Cc1ccco1)=N\OC(=O)c1ccc(Cl)cc1	4.8*
Fc1ccc(-c2nc3ncccc3o2)cc1	3.3*
C(/C=C/C=C/Nc1ccccc1)=Nc1ccccc1	0.52
Cn1c(=O)c2c(nc(NCCO)n2CCCc2ccccc2)n(C)c1=O	-0.3
O=C(Nc1nc2ccsc2c(=O)s1)c1ccco1	0.51
ON/C=N/c1nc2c(s1)CCc1ccccc1-2	2.3
O=S(=O)(Nc1ccc(F)cc1F)c1ccc2c(c1)OCCO2	-1.8
COc1ccc(C2CC(=O)C3=C(C2)NC(C)=C(C(=O)OCC(C)C)C3c2ccncc2)cc1 (centres undefined)	0.73
Cc1cc(C=C2C(=O)CC(C)(C)CC2=O)oc1C	2.1
Cc1ccc2nsnc2c1S(=O)(=O)Nc1ccc(Cl)cc1	0.42
Cc1nc(Nc2ncc3c(n2)CC(c2ccccc2)CC3=O)nc2ccccc12 (centres undefined)	1.3
CCCOC(=O)C1=C(C)Nc2nnnn2C1c1ccccc1OCC (centres undefined)	3.4*
CCC(=O)Nc1sc2c(c1C(=O)Nc1ccc(Cl)cc1)CCC2	0.55
CSc1ccc(C(Nc2ccccn2)c2ccc3ccc(C)nc3c2O)cc1 (centres undefined)	-0.44
COc1ccc(OC)c(-c2noc(CSc3nc4ccc(C)cc4[nH]3)n2)c1	0.04
CCOC(=O)c1cc(C)nn1Cc1ccc(C)cc1	-0.76
Cc1c(C)n(C(=O)CSc2nc(O)cc(=O)[nH]2)c2ccccc12	-1.2
Cc1oc2cc(O)ccc2c(=O)c1-c1ccc2c(c1)OCCO2	5.5*
SMILES	Dicer inh
CCOC(=O)C1=C(Nc2ccc(F)cc2)C(=O)N(C2CCCCC2)C1	-2.8
O=c1oc2c(Cl)cc(NS(=O)(=O)c3ccc(F)cc3)cc2s1	9.7*
CC(=O)OCC12COC(c3ccc4c(c3)OCO4)C(C(C)=CC1C)C2C (centres undefined)	-1.3
CC(=O)C1C(=O)c2cccc([N+](=O)[O-])c2C1=O (centres undefined)	-1.2
Fc1ccc(C2Nc3cccc4cccc(c34)N2)cc1	-0.77
CCCS(=O)(=O)N1CCN(Cc2ccc(Br)cc2)CC1	2.4
Cc1ccc(C(=O)COC(=O)c2ccc3nc(C)c(C)nc3c2)cc1	-0.11
CC(C)(C)C1CCc2[nH]c3ccccc3c2C1 (centres undefined)	-2.2
O=C1S/C(=C\c2ccc(F)cc2)C(=O)N1c1ccccc1	1.3
O=C(Cn1cc(C(=O)C2CC2)c2ccccc21)NC1CCCCC1	1.1
Cc1ccc(S(=O)(=O)NC2=NCN(CC3CCCO3)CN2)cc1 (centres undefined)	-0.61
Cc1nc(C)c(-c2ccn(S(=O)(=O)c3ccc(Cl)cc3)n2)o1	0.48
COc1ccc(C(=O)c2sc3nc(-c4ccc(OC)cc4)ccc3c2N)cc1	0.01
COC(=O)C/C(=N\NC(=O)CCc1nc(-c2ccc(Cl)cc2)no1)C(=O)OC	-0.88
COc1ccc(C2Oc3c(OC)cccc3C3CC(c4cc(OC)ccc4O)=NN32)c(OC)c1 (centres undefined)	2.8
CC(C)[C@H](NS(=O)(=O)c1ccc(F)cc1)C(=O)O	1.3
Cc1ccc(C(C)C)c(OCCSc2ncnc3nc[nH]c23)c1	-0.81
O=C1SCCC1NS(=O)(=O)c1ccccc1 (centres undefined)	0.5
CC(C)n1c(Oc2ccc(F)cc2)nc2c1c(=O)n(C)c(=O)n2C	0.6
O=C(c1ccco1)c1cn(CCOc2ccccc2)c2ccccc12	-0.39
O=C(CSC1CN(C(c2ccccc2)c2ccccc2)C1)N/N=C/c1ccc([N+](=O)[O-])cc1	-1.6
C=CCOC(=O)C1=C(C)NC2=C(C(=O)CC(c3ccccc3)C2)C1c1ccc(O)cc1 (centres undefined)	2.4
S=c1nc(-c2ccccc2)c(-c2ccccc2)n[nH]1	-1.3
Fc1ccc(N2CCN(Cc3cn[nH]c3-c3ccccc3)CC2)cc1	3.5*
O=C(CSc1nc2cc(Cl)ccc2o1)c1cc2ccccc2o1	-1.1
SMILES	Dicer inh
O=C(O)c1ccc([C@@H]2Nc3c(F)cccc3[C@@H]3C=CC[C@@H]32)cc1	-0.22
Nc1nc(N)nc(-c2cc(Cl)ccc2Cl)n1	5.3
O=C(CSc1nc(-c2ccc(Cl)cc2)[nH]c(=O)n1)Nc1cccc(Cl)c1	-0.04
CCOC(CN(C(=O)c1ccc(C)cc1)c1ccc(F)cc1)OCC	4.6*
COC(=O)Nc1cc(C)n(-c2ccccc2)n1	0.02
O=C1CC(NC2CCN(c3ncccn3)CC2)C(=O)N1c1ccc(Cl)cc1 (centres undefined)	0.16
COc1ccc(Nc2nc(-c3sc(C)nc3C)cs2)cc1	0.54
Nc1nnc(SCC(=O)Nc2nncs2)s1	3.1*
O=C(O)c1cc2ccccc2c(-c2c(O)c(C(=O)O)cc3ccccc23)c1O	4.1*
CC(C)(C)NNC(=S)Nc1cccc(F)c1	-0.44
CC1=C(C(=O)OC(C)C)C(c2cccc(OCc3ccccc3)c2)n2ncnc2N1 (centres undefined)	0.32
COC(=O)c1sccc1NC(=O)c1cc(C(=O)Nc2ccsc2C(=O)OC)cc(C(C)(C)C)c1	0.28
CC12CN3CC(C)(CN(C1)C3C(O)C(O)C(O)CO)C2 (centres undefined)	2.6
Cc1sc(NC2=NS(=O)(=O)c3ccccc32)nc1-c1ccc(Cl)cc1	3.6*
Oc1cccc(N2Cc3ccccc3C2)c1	4.4*
CCOC(=O)C1=NNC2C(=O)N(c3ccc(Cl)cc3)C(=O)C12 (centres undefined)	2
CN1CCN(C(c2cccs2)N2CCN(C)CC2)CC1	4.6*
O=C(CSc1nc2ccccc2nc1N1CCOCC1)N1CCN(C2CCCCC2)CC1	2
CN(C)c1ccc(NS(=O)(=O)c2ccc(-c3csnn3)cc2)cc1	7*
O=C(NCCN1CCOCC1)c1sc2cc(Cl)ccc2c1Cl	0.62
Nc1cccc(-c2nc3cc(Cl)ccc3o2)c1	4.5*
COc1ccc(-c2noc(-c3ccc(OC)c(OC)c3)n2)cc1OC	-0.23
CCOC(=O)c1cc(S(=O)(=O)C(C)C)c(SC)s1	3.8*
CCC(=O)Nc1ccc(OC)cc1OC	0.7
C#CCOC(=O)Nc1cnc(Sc2ccccc2)c(C(F)(F)F)c1	0.56
SMILES	Dicer inh
Cc1c2cnc3nn(-c4ccccc4)c(=O)c-3cc2c(C)n1C	0.4
Cc1nn(C(=O)c2ccncc2)c(C)c1Sc1ccc(Br)cc1	0.08
CC1=Nn2c(nnc2-c2ccc(Cl)cc2)SC1	-0.07
c1ccc(-c2nnc3cc(-c4ccccc4)sc3n2)cc1	-0.17
O=C(O)c1cccc(-c2cccc(C(=O)O)c2)c1	6.2*
O=C(O)CCC(=O)N(Cc1ccco1)C1CC(=O)N(c2ccc(Cl)cc2)C1=O (centres undefined)	-1.4
COC(=O)c1ccc(-c2cn3cccnc3n2)cc1	-0.93
CC1(C)Cc2c(sc(NC(=O)C(c3ccccc3)c3ccccc3)c2C#N)CO1	4.5*
COC(=O)Cn1ncc2ccccc2c1=O	2.9
O=C(Nc1cc2ccccc2s1)Nc1ccc(F)cc1F	-2.7
